The text below walks through data of ChEMBL document CHEMBL3988442, “University of Dundee, Small-Polar-MMV Screening Library” (2021).

SMILES strings stand for the structures.

Sialic acid-binding Ig-like lectin 9 (Homo sapiens), sequence (Q9Y336 whole entry): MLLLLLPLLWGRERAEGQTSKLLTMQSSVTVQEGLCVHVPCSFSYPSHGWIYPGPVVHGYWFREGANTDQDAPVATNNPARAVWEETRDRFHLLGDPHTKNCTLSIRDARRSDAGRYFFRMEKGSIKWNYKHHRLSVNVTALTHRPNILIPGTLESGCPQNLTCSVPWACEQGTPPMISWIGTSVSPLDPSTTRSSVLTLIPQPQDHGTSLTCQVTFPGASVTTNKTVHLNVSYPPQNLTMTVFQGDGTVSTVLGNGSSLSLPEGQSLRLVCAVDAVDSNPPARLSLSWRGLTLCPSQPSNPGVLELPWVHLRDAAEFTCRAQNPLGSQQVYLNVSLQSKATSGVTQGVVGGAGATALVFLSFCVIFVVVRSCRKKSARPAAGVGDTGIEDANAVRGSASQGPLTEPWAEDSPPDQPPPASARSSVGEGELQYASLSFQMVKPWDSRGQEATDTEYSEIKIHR

This assay addresses Sialic acid-binding Ig-like lectin 9 (Homo sapiens) (UniProt Q9Y336). Put plainly: Hs-Siglec9 ALPHAscreen SOP 20170721. More on the design: scale not given: direction of the effect not stated beside the values. To be noted: 10 µM. Background: Alpha assays give light when donor and acceptor beads are brought close together.
`O=C1COC2(CCN(C(=O)c3ccco3)CC2)CN1Cc1ccccn1`: the Percent Effect came to 2.04%. Turning to `Cc1ccn(-c2cccc(C(=O)N3CCCC(n4ccnc4C)C3)c2)n1` (stereo not given), the Percent Effect came out at 11.9%. The result for `Cc1ccoc1-c1nnc(CN2CCn3c(nnc3C3CC3)C2)o1` reads -0.995%; that for `CC(=O)N1CCCC1c1csc(Nc2cnccn2)n1` (stereo not given), -8.01%; that for `Fc1ccc(-c2nnc(CN3CCn4c(nnc4C4CC4)C3)o2)cc1`, 2.87%. `CC(C)c1cc(NC(=O)CN2CCNC(=O)C2)on1`: the Percent Effect is -4.98%. With `CN(C)c1ccc(NC(=O)NCc2ccccn2)cn1`, the Percent Effect was -3.66%. Then `CNc1snc(C)c1C(=O)N1CCCC(n2nc(C)cc2C)C1` (stereo not given), with 16.1%.

Turning to `COc1ccc(CN2CCC[C@@H]3CN(C(=O)c4ccco4)C[C@@H]32)cc1`, the Percent Effect is -12.3%. Then `O=C(c1cc(Cl)c2c(c1)OCCO2)N1CCCC(n2cncn2)C1` (stereo not given), with 5.05%; and `CCC(=O)N1CCC(O)(c2ncc(OC)nc2OC)CC1`, with 3.93%. In the case of `CCCn1ncc2c(C(=O)Nc3n[nH]c(SC)n3)cc(C3CC3)nc21`, the Percent Effect was -0.527%. The result for `Cc1nc(CN(C)C2CCN(CCCOc3ccccc3)C2)no1` (stereo not given) reads -1.5%.

`CCOc1ncccc1NC(=O)NC1CCCN(c2ncccn2)C1` (stereo not given): the Percent Effect was 1.83%. Then `COC(=O)NCc1cc2n(n1)CCCN(C(C)=O)C2`, with -0.0271%; and `Fc1ccc(CN2CCC(c3n[nH]c4ncccc34)CC2)cc1F`, with -2.28%.

In the case of `c1ccc(-c2nc(CN3CCc4c(ncn4C4CC4)C3)cs2)cc1`, the Percent Effect is -12.1%. The result for `Cc1ccc(C(=O)N2CCCC3(CCCC(=O)N3C)C2)cc1F` (stereo not given) reads -4.32%. The result for `Cc1nn(C)c(N(C)C)c1CNC(C)c1cccc(OC(C)C)c1` (stereo not given) reads 13.8%; that for `c1csc(-c2nc(CN3CCn4c(nnc4C4CC4)C3)co2)c1`, 1.96%.
